# Records with an inconclusive call do not appear. Activity calls are given as the source filed them. Unless noted, the call rests on the fitted dose curve; in most records, active means well fitted curve in the direction sought with a large enough effect; inconclusive means small, poorly fitted or top-dose-only effect, or another doubt; inactive means no such curve, though single readings can be large; an effect the other way counts as inactive or inconclusive.
# Target: Tumor susceptibility gene 101 protein (Homo sapiens) (UniProt Q99816)
# Sequence (Q99816 whole entry, looked up): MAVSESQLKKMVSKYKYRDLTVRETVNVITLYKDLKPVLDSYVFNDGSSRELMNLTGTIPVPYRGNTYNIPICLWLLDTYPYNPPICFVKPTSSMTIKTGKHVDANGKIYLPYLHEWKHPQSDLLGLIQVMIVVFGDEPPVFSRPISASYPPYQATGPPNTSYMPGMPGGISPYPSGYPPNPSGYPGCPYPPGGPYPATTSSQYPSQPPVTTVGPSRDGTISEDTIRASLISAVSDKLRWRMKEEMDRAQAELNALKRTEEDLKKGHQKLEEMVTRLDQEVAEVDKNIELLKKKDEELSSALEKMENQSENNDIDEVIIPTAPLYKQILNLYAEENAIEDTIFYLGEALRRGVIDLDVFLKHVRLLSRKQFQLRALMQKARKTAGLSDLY
# Experiment: qHTS Validation Assay for Iinhibitors of HIV-1 Budding by Blocking the Interaction of PTAP/TSG101 (AID 485342; calls by dose curve; further: 0% is about no effect)
# Conditions: TSG101-PTAP binding, fluorescence polarization, 4-point titration; series mostly up to 115 µM; fluorescence change: at the top concentration
# Summary of the method: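 Fluorescence anisotropy measured PTAP-Tsg101 interaction. Final concentrations were 10 uM protein domain and 50 nM labeled peptide, equilibrated 20 min at room temperature.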
SMILES,fluorescence change,outcome
Nc1ccc(S(=O)(=O)Nc2ccnn2-c2ccccc2)cc1,3.68% (inactive),
O=c1[nH]cnc2[nH]ncc12,6.27% (inactive),
Cc1[nH]c(=O)c(C#N)cc1-c1ccc2nccn2c1,2.27% (inactive),
CCC(C)N(C)C(=O)c1cc2ccccc2c(-c2ccccc2Cl)n1 (stereo not drawn),3.83% (inactive),
Cc1cn[nH]c1,6.01% (inactive),
N[C@@H]1CONC1=O,0.48% (inactive),
Cc1ccc(N(CC2=NCCN2)c2cccc(O)c2)cc1,-11.5% (inactive),
CCN(CC)CCCC(C)Nc1ccnc2cc(Cl)ccc12 (stereo not drawn),3.36% (inactive),
CNC[C@H](O)c1cccc(O)c1,4.33% (inactive),
CCn1cc(C(=O)O)c(=O)c2cc(F)c(N3CCNC(C)C3)c(F)c21 (stereo not drawn),2.33% (inactive),
NC[C@H](O)c1ccc(O)c(O)c1,-3.97% (inactive),
Cc1[nH]c(=O)c(C#N)cc1-c1ccncc1,-0.0286% (inactive),
NC(=O)c1cnccn1,3.89% (inactive),
CCCCNc1cc(C(=O)O)cc(S(N)(=O)=O)c1Oc1ccccc1,2.44% (inactive),
Clc1cccc(Cl)c1NC1=NCCN1,3.03% (inactive),
NCCCC(N)(C(=O)O)C(F)F (stereo not drawn),1.92% (inactive),
c1ccc([C@H]2CN3CCSC3=N2)cc1,2.64% (inactive),
O=NN(CCCl)C(=O)NCCCl,2.57% (inactive),
CC(C)(C)NCC(O)c1ccc(O)c(CO)c1 (stereo not drawn),,inactive
NS(=O)(=O)c1cc2c(cc1Cl)NC=NS2(=O)=O,5.32% (inactive),
N=c1nc(N2CCCCC2)cc(N)n1O,-1.13% (inactive),
Cc1ccccc1C(OCCN(C)C)c1ccccc1 (stereo not drawn),4.26% (inactive),
CCCC(CCC)C(=O)O,0.827% (inactive),
CC(C[N+](C)(C)C)OC(N)=O (stereo not drawn),4.69% (inactive),
O=C1CCC(N2C(=O)c3ccccc3C2=O)C(=O)N1 (stereo not drawn),-8.41% (inactive),
CC(=O)Oc1ccccc1C(=O)O,-0.0223% (inactive),

# Test system: not listed separately
# Experiment: qHTS Validation Assay to Find Inhibitors of Chronic Active B-Cell Receptor Signaling (AID 485345; active means well fitted curve in the direction sought with a large enough effect in the main read-out, with a control signal flat, not every such curve was filed as active;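 further: 0% = untreated basal cells and 100% = 10 µM MG-132 proteasome inhibitor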)
# Conditions: ABC-DLBCL cells, chronic BCR signaling reporter, CBG luciferase; series mostly up to 46.1 µM; activity change: at the top concentration
# Summary of the method: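 TMD8 ABC-DLBCL cells stably carrying doxycycline-inducible IkappaBalpha–green luciferase fusion plus unfused red luciferase; compounds 46 uM to 3 nM, 4 h at 37C with doxycycline. Corrected green/red luminescence ratio normalized to 10 uM MG-132 and basal cell wells; curves fitted.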
SMILES,activity change,outcome
Nc1ccc(S(=O)(=O)Nc2ccnn2-c2ccccc2)cc1,-5.6% (inactive),
O=c1[nH]cnc2[nH]ncc12,-0.0655% (inactive),
Cc1[nH]c(=O)c(C#N)cc1-c1ccc2nccn2c1,-7.21% (inactive),
CCC(C)N(C)C(=O)c1cc2ccccc2c(-c2ccccc2Cl)n1 (stereo not drawn),-12.1% (inactive),
Cc1cn[nH]c1,-2.88% (inactive),
N[C@@H]1CONC1=O,-1.93% (inactive),
Cc1ccc(N(CC2=NCCN2)c2cccc(O)c2)cc1,-4.22% (inactive),
CCN(CC)CCCC(C)Nc1ccnc2cc(Cl)ccc12 (stereo not drawn),-14.1% (inactive),
CNC[C@H](O)c1cccc(O)c1,-12.3% (inactive),
CCn1cc(C(=O)O)c(=O)c2cc(F)c(N3CCNC(C)C3)c(F)c21 (stereo not drawn),-9.39% (inactive),
NC[C@H](O)c1ccc(O)c(O)c1,-12.6% (inactive),
Cc1[nH]c(=O)c(C#N)cc1-c1ccncc1,-18.9% (inactive),
NC(=O)c1cnccn1,0.832% (inactive),
CCCCNc1cc(C(=O)O)cc(S(N)(=O)=O)c1Oc1ccccc1,6.65% (inactive),
Clc1cccc(Cl)c1NC1=NCCN1,-1.45% (inactive),
NCCCC(N)(C(=O)O)C(F)F (stereo not drawn),-11.7% (inactive),
c1ccc([C@H]2CN3CCSC3=N2)cc1,-7.54% (inactive),
O=NN(CCCl)C(=O)NCCCl,-3.96% (inactive),
CC(C)(C)NCC(O)c1ccc(O)c(CO)c1 (stereo not drawn),,inactive
NS(=O)(=O)c1cc2c(cc1Cl)NC=NS2(=O)=O,-4.84% (inactive),
N=c1nc(N2CCCCC2)cc(N)n1O,-8.22% (inactive),
Cc1ccccc1C(OCCN(C)C)c1ccccc1 (stereo not drawn),-3.77% (inactive),
CCCC(CCC)C(=O)O,4.28% (inactive),
CC(C[N+](C)(C)C)OC(N)=O (stereo not drawn),-9.42% (inactive),
O=C1CCC(N2C(=O)c3ccccc3C2=O)C(=O)N1 (stereo not drawn),-15.1% (inactive),
CC(=O)Oc1ccccc1C(=O)O,-6.4% (inactive),

# Target: Beta-2 adrenergic receptor (Homo sapiens) (UniProt P07550)
# Sequence (P07550 whole entry, looked up): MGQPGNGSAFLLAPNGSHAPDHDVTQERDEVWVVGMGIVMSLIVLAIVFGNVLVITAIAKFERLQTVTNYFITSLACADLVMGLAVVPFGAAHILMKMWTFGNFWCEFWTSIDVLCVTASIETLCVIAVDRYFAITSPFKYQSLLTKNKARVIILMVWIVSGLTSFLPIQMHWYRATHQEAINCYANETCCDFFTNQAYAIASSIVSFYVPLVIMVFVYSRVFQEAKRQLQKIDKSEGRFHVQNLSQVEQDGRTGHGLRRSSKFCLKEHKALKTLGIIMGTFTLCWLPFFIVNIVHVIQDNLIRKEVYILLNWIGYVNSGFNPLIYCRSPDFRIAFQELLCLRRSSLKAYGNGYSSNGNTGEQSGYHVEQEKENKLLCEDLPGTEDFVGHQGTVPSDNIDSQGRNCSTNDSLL
# Experiment: qHTS validation assay of beta-arrestin-biased ligands of beta2-adrenergic receptor (AID 485366); further: 0% is about no effect
# Conditions: cell-based beta-arrestin recruitment to ADRB2, qHTS; series mostly up to 46.1 µM; activation: at the top concentration
# Summary of the method: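 qHTS, Tango cells, 1500 cells/well, DMEM + 1% FBS. Cpd 18 hr at 37 degrees C. Luciferin/ATP/CoA detection mix, 15 min RT, luminescence read. %Activity from corrected signal; CRC fit, curve class.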
row,SMILES,activation
1,Nc1ccc(S(=O)(=O)Nc2ccnn2-c2ccccc2)cc1,-0.14% (inactive)
2,O=c1[nH]cnc2[nH]ncc12,1.57% (inactive)
3,Cc1[nH]c(=O)c(C#N)cc1-c1ccc2nccn2c1,-0.758% (inactive)
4,CCC(C)N(C)C(=O)c1cc2ccccc2c(-c2ccccc2Cl)n1 (stereo not drawn),-0.516% (inactive)
5,Cc1cn[nH]c1,-0.0027% (inactive)
6,N[C@@H]1CONC1=O,0.239% (inactive)
7,Cc1ccc(N(CC2=NCCN2)c2cccc(O)c2)cc1,-0.258% (inactive)
8,CCN(CC)CCCC(C)Nc1ccnc2cc(Cl)ccc12 (stereo not drawn),0.324% (inactive)
9,CNC[C@H](O)c1cccc(O)c1,11.9% (inactive)
10,CCn1cc(C(=O)O)c(=O)c2cc(F)c(N3CCNC(C)C3)c(F)c21 (stereo not drawn),-0.677% (inactive)
11,NC[C@H](O)c1ccc(O)c(O)c1,17.2% (inactive)
12,Cc1[nH]c(=O)c(C#N)cc1-c1ccncc1,-0.0835% (inactive)
13,NC(=O)c1cnccn1,0.432% (inactive)
14,CCCCNc1cc(C(=O)O)cc(S(N)(=O)=O)c1Oc1ccccc1,13.1% (inactive)
15,Clc1cccc(Cl)c1NC1=NCCN1,-0.148% (inactive)
16,NCCCC(N)(C(=O)O)C(F)F (stereo not drawn),0.102% (inactive)
17,c1ccc([C@H]2CN3CCSC3=N2)cc1,0.833% (inactive)
18,O=NN(CCCl)C(=O)NCCCl,-0.145% (inactive)
19,NS(=O)(=O)c1cc2c(cc1Cl)NC=NS2(=O)=O,3.08% (inactive)
20,N=c1nc(N2CCCCC2)cc(N)n1O,-0.0019% (inactive)
21,Cc1ccccc1C(OCCN(C)C)c1ccccc1 (stereo not drawn),-0.0572% (inactive)
22,CCCC(CCC)C(=O)O,-0.356% (inactive)
23,CC(C[N+](C)(C)C)OC(N)=O (stereo not drawn),0.0284% (inactive)
24,O=C1CCC(N2C(=O)c3ccccc3C2=O)C(=O)N1 (stereo not drawn),-0.566% (inactive)
25,CC(=O)Oc1ccccc1C(=O)O,0.245% (inactive)

# Target: ATP-dependent 6-phosphofructokinase (Trypanosoma brucei brucei) (UniProt O15648)
# Sequence (O15648 whole entry, looked up): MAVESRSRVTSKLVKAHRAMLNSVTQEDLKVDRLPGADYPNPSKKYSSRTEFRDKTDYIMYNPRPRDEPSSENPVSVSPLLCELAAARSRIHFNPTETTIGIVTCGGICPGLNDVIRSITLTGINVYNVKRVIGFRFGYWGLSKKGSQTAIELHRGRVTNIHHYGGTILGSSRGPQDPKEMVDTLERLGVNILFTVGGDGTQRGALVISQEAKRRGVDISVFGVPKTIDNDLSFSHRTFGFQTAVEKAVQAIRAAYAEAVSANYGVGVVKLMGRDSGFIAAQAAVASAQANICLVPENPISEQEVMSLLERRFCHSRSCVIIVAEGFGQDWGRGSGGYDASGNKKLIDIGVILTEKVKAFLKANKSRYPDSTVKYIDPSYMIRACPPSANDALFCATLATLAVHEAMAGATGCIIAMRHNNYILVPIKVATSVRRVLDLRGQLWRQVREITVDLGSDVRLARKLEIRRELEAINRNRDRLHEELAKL
# Experiment: qHTS Validation Assay to Find Inhibitors of T. brucei phosphofructokinase (AID 485368)
# Conditions: T. brucei PFK enzyme assay, qHTS 7-point titration; series mostly up to 57.5 µM; activity change, negative = inhibition: at the top concentration
# Summary of the method: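 Luminescent ADP detection measures PFK turnover of fructose-6-phosphate (0.5 mM) with ATP (0.1 mM) at pH 8.0. Reaction runs 45 min at room temperature with 1.25 nM enzyme; inhibitors tested as titrations up to 57 uM.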
row,SMILES,outcome
1,Nc1ccc(S(=O)(=O)Nc2ccnn2-c2ccccc2)cc1,inactive
2,O=c1[nH]cnc2[nH]ncc12,inactive
3,Cc1ccc(N(CC2=NCCN2)c2cccc(O)c2)cc1,inactive
4,CCN(CC)CCCC(C)Nc1ccnc2cc(Cl)ccc12 (stereo not drawn),inactive
5,CNC[C@H](O)c1cccc(O)c1,inactive
6,CCn1cc(C(=O)O)c(=O)c2cc(F)c(N3CCNC(C)C3)c(F)c21 (stereo not drawn),inactive
7,NC(=O)c1cnccn1,inactive
8,Clc1cccc(Cl)c1NC1=NCCN1,inactive
9,NCCCC(N)(C(=O)O)C(F)F (stereo not drawn),inactive
10,O=NN(CCCl)C(=O)NCCCl,inactive
11,CC(C)(C)NCC(O)c1ccc(O)c(CO)c1 (stereo not drawn),inactive
12,Cc1ccccc1C(OCCN(C)C)c1ccccc1 (stereo not drawn),inactive
13,CCCC(CCC)C(=O)O,inactive
14,CC(C[N+](C)(C)C)OC(N)=O (stereo not drawn),inactive
15,O=C1CCC(N2C(=O)c3ccccc3C2=O)C(=O)N1 (stereo not drawn),inactive
16,CC(=O)Oc1ccccc1C(=O)O,inactive
